Results reported in PubChem BioAssay (EPA / NIEHS).
Results filed as inconclusive are left out. Activity calls are given as the source filed them. Rule for the calls: active = hit-call score of the fitted dose curve at least 0.9, where 1 is the maximum; inconclusive = response in the unintended direction; inactive = score below 0.9.

Target: Estrogen receptor (Homo sapiens) + Estrogen receptor beta (Homo sapiens) (UniProt P03372+Q92731)
Assay: OT_ER_ERaERb_1440: Odyssey Thera (OT) 24-hour HEK293T Protein-Complementation Assay for Estrogen Receptor-alpha/-beta Homodimer (AID 2283356);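 note: hits raise reporter fluorescence and both agonists and antagonists give an increase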
Protocol: OT_ER_ERaERb_1440 is a cell-based assay that uses HEK293T, a human kidney cell line, with measurements taken at 24 hours after chemical dosing in a 384-well plate.OT_ER_ERaERb_1440 is one of one assay component(s) measured or calculated from the OT_ER_ERaERb_1440 assay. It is designed to make measurements of protein fragment complementation, a form of binding reporter, as detected with fluorescence intensity signals by Protein-fragment Complementation technology.Data from the assay component OT_ER_ERaERb_1440 was analyzed into 1 assay endpoint. This assay endpoint, OT_ER_ERaERb_1440, was analyzed in the positive analysis fitting direction relative to DMSO as the negative control and baseline of activity. Using a type of binding reporter, measures of receptor for gain-of-signal activity can be used to understand the binding at the pathway-level as they relate to the gene ESR1 and ESR2. Furthermore, this assay endpoint can be referred to as a primary readout, because the performed assay has only produced 1 assay endpoint. To generalize the intended target to other relatable targets, this assay endpoint is annotated to the nuclear receptor intended target family, where the subfamily is steroidal.
Protein-fragment complementation assay, or PCA, is a method for the identification and quantification of protein-protein interactions. In the PCA, the proteins of interest ("bait" and "prey") are each covalently linked to fragments of a third protein (e.g. DHFR, which acts as a "reporter"). Interaction between the bait and the prey proteins brings the fragments of the reporter protein in close proximity to allow them to form a functional reporter protein whose activity can be measured. The OT ER alpha / ER beta assay is a heterodimer PCA of the ligand binding domain (LBD) of ER alpha (amino acids 310-547) and human ER beta (amino acids 263-489) stably expressed in HEK293T cells. […] Fluorescent signal in the basal state of the assay is very low and is primarily punctuate and cytoplasmic. Modulation of this assay is quantified as an increase in mean fluorescence intensity in the nucleus (for agonists) or in the nucleus and cytoplasm (antagonists) relative to vehicle controls, and can be quantified on a high content imaging device or a laser scanning cytometer. The latter instrument is favored for this assay because of the rapid mode of data acquisition, the ability to acquire data from the entire cell population in a well (as opposed to a fraction of the well on the high content devices) and the larger dynamic range typically achieved with this instrument. To assess sensitivity of the ER alpha/ER beta LBD assay to ligand, cells were treated with the ER agonist 17- beta-estradiol (E2) in 10-point concentration- response format for 24 hours and monitored response on a laser scanning plate cytometer (Acumen eX3; TTP Lab Tech).

Sequence of Estrogen receptor (Homo sapiens) + Estrogen receptor beta (Homo sapiens) (P03372 whole entry, looked up): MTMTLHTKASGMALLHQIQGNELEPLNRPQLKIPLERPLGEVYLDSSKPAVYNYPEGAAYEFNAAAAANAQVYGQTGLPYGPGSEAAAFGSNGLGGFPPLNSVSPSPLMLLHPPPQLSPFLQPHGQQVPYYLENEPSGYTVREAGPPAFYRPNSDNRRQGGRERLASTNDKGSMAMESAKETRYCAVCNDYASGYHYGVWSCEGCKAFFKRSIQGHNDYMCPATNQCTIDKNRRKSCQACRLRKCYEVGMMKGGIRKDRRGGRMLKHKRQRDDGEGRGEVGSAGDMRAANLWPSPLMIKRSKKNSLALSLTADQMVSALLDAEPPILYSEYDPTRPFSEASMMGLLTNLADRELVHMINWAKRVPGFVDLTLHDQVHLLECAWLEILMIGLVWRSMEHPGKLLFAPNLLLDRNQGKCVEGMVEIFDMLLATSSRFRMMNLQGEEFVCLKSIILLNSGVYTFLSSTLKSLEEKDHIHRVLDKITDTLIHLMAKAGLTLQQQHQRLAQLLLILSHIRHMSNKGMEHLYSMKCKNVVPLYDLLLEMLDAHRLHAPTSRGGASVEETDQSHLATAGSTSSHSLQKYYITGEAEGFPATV
Sequence of Estrogen receptor (Homo sapiens) + Estrogen receptor beta (Homo sapiens) (Q92731 whole entry, looked up): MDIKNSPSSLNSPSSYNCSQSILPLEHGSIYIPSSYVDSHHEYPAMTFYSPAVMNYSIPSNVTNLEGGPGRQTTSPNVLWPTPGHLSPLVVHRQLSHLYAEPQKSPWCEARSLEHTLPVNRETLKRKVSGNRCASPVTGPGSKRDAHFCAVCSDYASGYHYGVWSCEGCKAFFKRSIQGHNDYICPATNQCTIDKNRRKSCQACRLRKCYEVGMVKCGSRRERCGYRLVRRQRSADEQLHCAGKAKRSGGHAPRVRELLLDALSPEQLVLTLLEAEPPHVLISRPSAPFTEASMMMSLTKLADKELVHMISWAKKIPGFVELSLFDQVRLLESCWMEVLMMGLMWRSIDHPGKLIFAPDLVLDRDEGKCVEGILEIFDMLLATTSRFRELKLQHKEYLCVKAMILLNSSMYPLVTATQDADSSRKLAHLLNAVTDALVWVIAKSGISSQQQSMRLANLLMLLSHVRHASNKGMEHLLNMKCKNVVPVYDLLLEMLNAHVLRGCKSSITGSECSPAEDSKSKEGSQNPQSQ

| SMILES | outcome | AC50 |
| --- | --- | --- |
| C#CCN1C(=O)COc2cc(F)c(N3C(=O)C4=C(CCCC4)C3=O)cc21 | inactive | – |
| CC1(c2ccc(Oc3ccccc3)cc2)OC(=O)N(Nc2ccccc2)C1=O (stereo not drawn) | inactive | – |
| N#CN | inactive | – |
| CNC(=O)Oc1cccc(N=CN(C)C)c1 | inactive | – |
| O=[N+]([O-])/N=C1\NCCN1Cc1ccc(Cl)nc1 | inactive | – |
| COc1nn(CSP(=S)(OC)OC)c(=O)s1 | inactive | – |
| CNC(=O)Oc1ccccc1OC(C)C | inactive | – |
| CC1(C)C(C=C(Cl)Cl)C1C(=O)OC(C#N)c1ccc(F)c(Oc2ccccc2)c1 (stereo not drawn) | inactive | – |
| CCc1ccc(C(=O)NN(C(=O)c2cc(C)cc(C)c2)C(C)(C)C)cc1 | inactive | – |
| COP(=S)(OC)Oc1ccc([N+](=O)[O-])cc1 | inactive | – |
| COP(=O)(OC)OC=C(Cl)Cl | inactive | – |
| CNC(=O)CSP(=S)(OC)OC | inactive | – |
| O=C(NC(=O)c1c(F)cccc1F)Nc1ccc(OC(F)(F)C(F)OC(F)(F)F)c(Cl)c1 (stereo not drawn) | inactive | – |
| CC(C)(C)C(O)/C(=C\c1ccc(Cl)cc1Cl)n1cncn1 (stereo not drawn) | inactive | – |
| C[C@H]1[C@H](c2ccc(Cl)cc2)SC(=O)N1C(=O)NC1CCCCC1 | inactive | – |
| CCC(C)Nc1c([N+](=O)[O-])cc(C(C)(C)C)cc1[N+](=O)[O-] (stereo not drawn) | – | 69.9 µM (active) |
| OCCOc1ccccc1 | inactive | – |
| O=[N+]([O-])c1c(Cl)c(Cl)c(Cl)c(Cl)c1Cl | inactive | – |
| CCOCN(C(=O)CCl)c1c(C)cccc1CC | inactive | – |
| CC(C)OC(=O)Nc1cccc(Cl)c1 | inactive | – |
| N#Cc1c(Cl)c(Cl)c(Cl)c(C#N)c1Cl | inactive | – |
| O=C(Nc1ccccc1)Nc1cnns1 | inactive | – |
| CCC(C)(C)C(=O)OC1=C(c2ccc(Cl)cc2Cl)C(=O)OC12CCCCC2 | inactive | – |
| CNC(=O)/C=C(\C)OP(=O)(OC)OC | inactive | – |
| CCC(C)(NC(=O)c1cc(Cl)c(C)c(Cl)c1)C(=O)CCl (stereo not drawn) | inactive | – |
| COP(=S)(OC)Oc1ccc(SC)c(C)c1 | inactive | – |
| CCOC1Oc2ccc(OS(C)(=O)=O)cc2C1(C)C (stereo not drawn) | inactive | – |
| Clc1ccccc1-c1nnc(-c2ccccc2Cl)nn1 | inactive | – |
